Results taken from PubChem BioAssay (NCATS).
Inconclusive results are not listed. A call without a number means that no potency is given here. Activity calls are given as the source filed them. Calls come from the whole dose curve; as a rule, active = well fitted cell-killing curve with a large enough effect; inconclusive = small, poorly fitted or top-dose-only effect, or effect the other way; inactive = flat fitted curve, though single readings scatter.
Potency is the fitted concentration of half-maximal effect.

These compounds were tested on CASKI (assay: Primary qHTS to identify gynecologic anti-cancer compounds using libraries of approved drugs and bioactive compounds (AID 1345084; note: nearly all actives have a fitted effect of over 55% in size)). Details: Gynecologic cancer cell panel viability, ATPlite luminescence, 48 h; series mostly up to 57.5 µM.
Method in brief: (§1)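 Luminescence from the ATPlite ATP-monitoring reagent indicates viable cell number; lower signal means cytotoxicity. Cells received compound 16 h after seeding and were exposed for 48 h across five concentrations.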
With `CCC(C)(C)C(=O)O[C@H]1C[C@@H](C)C=C2C=C[C@H](C)[C@H](CC[C@@H]3C[C@@H](O)CC(=O)O3)[C@H]21` the Potency was “inactive”.
For `COc1cc(F)c(F)c(Nc2ccc(I)cc2F)c1NS(=O)(=O)C1(C[C@H](O)CO)CC1`, the Potency was “inactive”.
For `COc1cc(Oc2ccnc3cc(OC)c(OC)cc23)ccc1NC(=O)NC(C)c1nccs1` (centres undefined), the Potency was “inactive”.
`Oc1ccc(C2CNCCc3c2cc(O)c(O)c3Cl)cc1` (centres undefined) was tested, and the Potency was “inactive”.
With `NC[C@H](O)c1ccc(O)c(O)c1` the Potency was “inactive”.
`COc1ccc2nc(S(=O)Cc3ncc(C)c(OC)c3C)[nH]c2c1` (centres undefined) was tested, and the Potency was “inactive”.
For `CN(C)c1ccc(C2Nc3ccc4ccccc4c3C3=C2C(=O)CC(C)(C)C3)cc1Br` (centres undefined), the Potency was “inactive”.
`COc1cc2nccc(Oc3ccc(NC(=O)NC4CC4)c(Cl)c3)c2cc1C(N)=O` was tested, and the Potency was “inactive”.
For `CCc1cc(Nc2nccc(-c3c(-c4ccc(OC)c(C(=O)Nc5c(F)cccc5F)c4)nc4ccccn34)n2)c(OC)cc1N1CCC(N2CCN(S(C)(=O)=O)CC2)CC1`, the Potency was “inactive”.
`Cc1oncc1C(=O)Nc1ccc(C(F)(F)F)cc1` was tested, and the Potency was 31.6 µM (active).
`CN(C)c1ccc(Nc2nc(N)n(C(=O)c3c(F)cccc3F)n2)cc1` was tested, and the Potency was “inactive”.
For `N[C@@H]1CONC1=O`, the Potency was “inactive”.
`CCOC(=O)C1=C[C@]2(CC)CCCN3CCc4c(n1c1ccccc41)[C@@H]32` was tested, and the Potency was “inactive”.
With `CCn1cc(C(=O)O)c(=O)c2cc(F)c(N3CCNC(C)C3)c(F)c21` (centres undefined) the Potency was “inactive”.

These compounds were tested on Es-2 in the same assay as above. Details: Gynecologic cancer cell panel viability, ATPlite luminescence, 48 h; series mostly up to 57.5 µM.
Method in brief: as §1
`Nc1nc2c(ncn2COCCO)c(=O)[nH]1` was tested, and the Potency was “inactive”.
For `COc1cc(Oc2ccnc3cc(OC)c(OC)cc23)ccc1NC(=O)NC(C)c1nccs1` (centres undefined), the Potency was “inactive”.
For `Oc1ccc(C2CNCCc3c2cc(O)c(O)c3Cl)cc1` (centres undefined), the Potency was “inactive”.
With `NC[C@H](O)c1ccc(O)c(O)c1` the Potency was “inactive”.
For `COc1ccc2nc(S(=O)Cc3ncc(C)c(OC)c3C)[nH]c2c1` (centres undefined), the Potency was “inactive”.
In the case of `CN(C)c1ccc(C2Nc3ccc4ccccc4c3C3=C2C(=O)CC(C)(C)C3)cc1Br` (centres undefined), the Potency is reported as “inactive”.
For `COc1cc2nccc(Oc3ccc(NC(=O)NC4CC4)c(Cl)c3)c2cc1C(N)=O`, the Potency was “inactive”.
For `CCc1cc(Nc2nccc(-c3c(-c4ccc(OC)c(C(=O)Nc5c(F)cccc5F)c4)nc4ccccn34)n2)c(OC)cc1N1CCC(N2CCN(S(C)(=O)=O)CC2)CC1`, the Potency was “inactive”.
`Cc1oncc1C(=O)Nc1ccc(C(F)(F)F)cc1` was tested, and the Potency was 28.2 µM (active).
In the case of `CN(C)c1ccc(Nc2nc(N)n(C(=O)c3c(F)cccc3F)n2)cc1`, the Potency is reported as “inactive”.
With `N[C@@H]1CONC1=O` the Potency was “inactive”.
In the case of `CCOC(=O)C1=C[C@]2(CC)CCCN3CCc4c(n1c1ccccc41)[C@@H]32`, the Potency is reported as “inactive”.
`CCn1cc(C(=O)O)c(=O)c2cc(F)c(N3CCNC(C)C3)c(F)c21` (centres undefined) was tested, and the Potency was “inactive”.

Each compound was assayed on HeLa in the same assay as above. Details: Gynecologic cancer cell panel viability, ATPlite luminescence, 48 h; series mostly up to 57.5 µM.
Method in brief: as §1
With `COc1cc(F)c(F)c(Nc2ccc(I)cc2F)c1NS(=O)(=O)C1(C[C@H](O)CO)CC1` the Potency was “inactive”.
With `Nc1nc2c(ncn2COCCO)c(=O)[nH]1` the Potency was “inactive”.
With `COc1cc(Oc2ccnc3cc(OC)c(OC)cc23)ccc1NC(=O)NC(C)c1nccs1` (centres undefined) the Potency was “inactive”.
With `Oc1ccc(C2CNCCc3c2cc(O)c(O)c3Cl)cc1` (centres undefined) the Potency was “inactive”.
`NC[C@H](O)c1ccc(O)c(O)c1` was tested, and the Potency was “inactive”.
With `COc1ccc2nc(S(=O)Cc3ncc(C)c(OC)c3C)[nH]c2c1` (centres undefined) the Potency was “inactive”.
In the case of `CN(C)c1ccc(C2Nc3ccc4ccccc4c3C3=C2C(=O)CC(C)(C)C3)cc1Br` (centres undefined), the Potency is reported as “inactive”.
For `COc1cc2nccc(Oc3ccc(NC(=O)NC4CC4)c(Cl)c3)c2cc1C(N)=O`, the Potency was “inactive”.
`Cc1oncc1C(=O)Nc1ccc(C(F)(F)F)cc1` was tested, and the Potency was 25.1 µM (active).
`CN(C)c1ccc(Nc2nc(N)n(C(=O)c3c(F)cccc3F)n2)cc1` was tested, and the Potency was 12.6 µM (active).
For `N[C@@H]1CONC1=O`, the Potency was “inactive”.
`CCOC(=O)C1=C[C@]2(CC)CCCN3CCc4c(n1c1ccccc41)[C@@H]32` was tested, and the Potency was “inactive”.
In the case of `CCn1cc(C(=O)O)c(=O)c2cc(F)c(N3CCNC(C)C3)c(F)c21` (centres undefined), the Potency is reported as “inactive”.

These compounds were tested on Hek293T in the same assay as above. Details: Gynecologic cancer cell panel viability, ATPlite luminescence, 48 h, control line for the selectivity index; series mostly up to 57.5 µM.
Method in brief: as §1
For `COc1cc(F)c(F)c(Nc2ccc(I)cc2F)c1NS(=O)(=O)C1(C[C@H](O)CO)CC1`, the Potency was “inactive”.
With `Nc1nc2c(ncn2COCCO)c(=O)[nH]1` the Potency was “inactive”.
In the case of `COc1cc(Oc2ccnc3cc(OC)c(OC)cc23)ccc1NC(=O)NC(C)c1nccs1` (centres undefined), the Potency is reported as “inactive”.
`Oc1ccc(C2CNCCc3c2cc(O)c(O)c3Cl)cc1` (centres undefined) was tested, and the Potency was “inactive”.
With `NC[C@H](O)c1ccc(O)c(O)c1` the Potency was “inactive”.
In the case of `COc1ccc2nc(S(=O)Cc3ncc(C)c(OC)c3C)[nH]c2c1` (centres undefined), the Potency is reported as “inactive”.
With `CN(C)c1ccc(C2Nc3ccc4ccccc4c3C3=C2C(=O)CC(C)(C)C3)cc1Br` (centres undefined) the Potency was “inactive”.
For `COc1cc2nccc(Oc3ccc(NC(=O)NC4CC4)c(Cl)c3)c2cc1C(N)=O`, the Potency was “inactive”.
For `CCc1cc(Nc2nccc(-c3c(-c4ccc(OC)c(C(=O)Nc5c(F)cccc5F)c4)nc4ccccn34)n2)c(OC)cc1N1CCC(N2CCN(S(C)(=O)=O)CC2)CC1`, the Potency was “inactive”.
For `Cc1oncc1C(=O)Nc1ccc(C(F)(F)F)cc1`, the Potency was 14.1 µM (active).
`CN(C)c1ccc(Nc2nc(N)n(C(=O)c3c(F)cccc3F)n2)cc1` was tested, and the Potency was “inactive”.
With `N[C@@H]1CONC1=O` the Potency was “inactive”.
With `CCOC(=O)C1=C[C@]2(CC)CCCN3CCc4c(n1c1ccccc41)[C@@H]32` the Potency was “inactive”.
With `CCn1cc(C(=O)O)c(=O)c2cc(F)c(N3CCNC(C)C3)c(F)c21` (centres undefined) the Potency was “inactive”.
